PubChem BioAssay (NCI)
The panel holds about 83,000 compounds, 20% with a hit somewhere; the sample as a whole holds those more often.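 In brief: 96-well plates, 48 h treatment, single concentration, percent growth endpoint.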 Unmarked numbers belong to inactive results. Activity calls are given as the source filed them. How the source made its calls: active means growth percent below 10; inactive means the rest.

What was measured:
Experiment in all cases: NCI-60 one-dose screen, 48 h (100 = growth as untreated, 0 = no growth, -100 = all killed)
Conditions in all cases: 10 µM unless noted
SR leukemia = system: SR leukemia
RPMI-8226 leukemia = system: RPMI-8226 leukemia
OVCAR-8 ovarian = system: OVCAR-8 ovarian
OVCAR-5 ovarian = system: OVCAR-5 ovarian
SK-OV-3 ovarian = system: SK-OV-3 ovarian
IGROV1 ovarian = system: IGROV1 ovarian
OVCAR-3 ovarian = system: OVCAR-3 ovarian
HS 578T breast = system: HS 578T breast
NCI/ADR-RES ovarian = system: NCI/ADR-RES ovarian
T-47D breast = system: T-47D breast
BT-549 breast = system: BT-549 breast
MDA-MB-435 melanoma = system: MDA-MB-435 melanoma
SW-620 colon = system: SW-620 colon
MCF7 breast = system: MCF7 breast
HCT-116 colon = system: HCT-116 colon
HCC-2998 colon = system: HCC-2998 colon
KM12 colon = system: KM12 colon
OVCAR-4 ovarian = system: OVCAR-4 ovarian

| SMILES | growth (SR leukemia) | growth (RPMI-8226 leukemia) | growth (OVCAR-8 ovarian) [%] | growth (OVCAR-5 ovarian) [%] | growth (SK-OV-3 ovarian) | growth (IGROV1 ovarian) [%] | growth (OVCAR-3 ovarian) | growth (HS 578T breast) [%] | growth (NCI/ADR-RES ovarian) | growth (T-47D breast) | growth (BT-549 breast) | growth (MDA-MB-435 melanoma) | growth (SW-620 colon) [%] | growth (MCF7 breast) | growth (HCT-116 colon) | growth (HCC-2998 colon) [%] | growth (KM12 colon) | growth (OVCAR-4 ovarian) [%] |
| --- | --- | --- | --- | --- | --- | --- | --- | --- | --- | --- | --- | --- | --- | --- | --- | --- | --- | --- |
| Cc1ccc(OC2=C(C#N)C(=N)N3C(=NN2)Sc2c(C)ccc(C)c23)cc1 | 98.2% | 105% | 104 | 128 | 96.2% | 87.7 | 117% | 107 | 101% | 84.8% | 105% | 106% | 102 | 91% | 106% | 106 | 106% | – |
| Brc1ccsc1Br | 107% | 103% | 122 | 106 | 94.8% | – | – | 129 | 116% | 95.4% | 102% | 113% | 111 | – | 105% | 105 | 111% | 107 |
| Cc1cc(-c2ccc(N=Nc3c(S(=O)(=O)O)cc4cc(S(=O)(=O)O)cc(O)c4c3O)c(C)c2)ccc1N=Nc1c(S(=O)(=O)O)cc2cc(S(=O)(=O)O)cc(O)c2c1O | 148% | 114% | 99.5 | 99.4 | 88.9% | 80.6 | 120% | 78.6 | 108% | 92.2% | 108% | 103% | 114 | 101% | 109% | 106 | 114% | – |
| COc1cc(C2CC(c3ccc(Cl)cc3)=NN2C=O)ccc1Oc1ccnc2cc(Cl)ccc12 (configuration not stated) | 63.2% | 65.1% | 44.6 | 92.7 | 60% | 97 | 73.4% | 35.5 | 76.6% | 56.4% | 94.7% | 73.3% | 84.5 | 53.4% | 49.2% | 72.8 | 76.2% | – |
| Oc1ccccc1-c1nnc(COc2ccc(Cl)cc2Cl)o1 | 36% | 39.4% | 36.8 | 89.1 | 60.7% | 50.7 | 20.2% | 78.2 | 30.6% | 42.6% | 63.3% | 63.9% | 51.2 | 20.6% | 18.2% | 76.8 | 41.5% | – |
| COc1cc(OC)c2sc(-c3ccc(-n4cncc4-c4ccc(OC)c(N)c4)cc3)nc2c1 | 73.8% | 51.8% | 84.3 | 101 | 123% | 98.2 | 77.4% | 94.1 | 77.4% | 77.2% | 75.2% | 68.8% | 89.1 | 67.3% | 66% | 91.8 | – | – |
| Nc1c(C(=O)Nc2ccccc2)sc2nc3c(cc12)C(=O)CCC3 | 21.9% | 30.2% | 39.9 | 59.9 | 19.7% | 36.4 | -19.4% (active) | 37.5 | -6.39% (active) | 47.1% | 65.7% | -5.95% (active) | 27.2 | 19.6% | 23.6% | 21.9 | 19.9% | – |
| CCCCCCCCCCCCCCCCCC(=O)OCCCCCCCCCCCCC | 116% | 95% | 109 | 113 | 114% | 106 | 114% | 122 | – | 98.4% | 133% | 109% | 117 | 114% | – | 113 | 105% | – |
| C=CC(=O)N1CN(C(=O)C=C)CN(C(=O)C=C)C1 | 25.3% | 84.6% | 62.4 | 109 | 99% | 56.8 | 4.76% (active) | 71.8 | 70.8% | 33.6% | 76.3% | 81.2% | 15.3 | 39.6% | 13.7% | 101 | 85.8% | – |
| COc1cccc(-c2nc3sccn3c2-c2ccnc(NCCN3CCCN(C)S3(=O)=O)n2)c1 | 66.7% | 103% | 98.6 | 102 | 62.4% | 72.7 | 91.2% | 97.5 | 84.9% | 72.4% | 100% | 57.7% | 131 | 106% | 78.1% | 114 | 100% | – |
| CCCCCCCCOC(=O)C(C)OC(=O)OCCOCCOC(=O)OC(C)C(=O)OCCCCCCCC (configuration not stated) | 104% | 98.7% | 105 | 81.8 | 103% | 104 | 98.6% | 102 | 101% | 99.9% | 107% | 103% | 106 | 104% | 102% | 100 | 104% | – |
| Cc1ccccc1NC(=O)c1sc2nc3c(cc2c1N)C(=O)CCC3 | 34.4% | 67.2% | 78.6 | 80.8 | 22.1% | 77 | 4.33% (active) | 25.8 | 22.6% | 43.9% | 55.6% | -12.9% (active) | 25.4 | 21.7% | 34.5% | 67 | 19.2% | – |
| CCCCCCCC/C=C/CCCCCCCC1=NC(C)(C)CN1c1ccccc1 | 71.8% | – | 87.3 | 113 | 99.1% | 101 | 90.8% | 89.5 | 98.1% | 81.2% | 105% | 50.3% | 82 | 86.3% | 62.8% | 103 | – | 80.2 |
| CC(C)(C)c1cc(C[P+](c2ccccc2)(c2ccccc2)c2ccccc2)cc(C(C)(C)C)c1O | -22.3% (active) | -35% (active) | – | 20.8 | -0.717% (active) | – | 13.8% | 16.2 | 73.2% | -4.23% (active) | -0.875% (active) | -38% (active) | 10.6 | 3.43% (active) | 5.83% (active) | 14.6 | -38.6% (active) | – |
| CC1(C)OC2OC3C(CN)OC(c4ccccc4)OC3C2O1 (configuration not stated) | 96.2% | – | 103 | 104 | 104% | 121 | 105% | 118 | 100% | 92.6% | 103% | 110% | 122 | 103% | 101% | 94.9 | – | 111 |
| CC(C)c1cccc(C#N)c1 | 97.1% | – | 95.1 | 112 | 106% | 115 | 111% | 101 | 91% | 95.7% | 102% | 101% | 107 | 95.1% | 101% | 102 | 111% | 101 |
| N/N=C(\C(=N\N)c1ccccc1)c1ccccc1 | 77.2% | – | 104 | 102 | 99.4% | 96.8 | 112% | 108 | 102% | 93% | 88% | 103% | 101 | 90% | 101% | 99.8 | 105% | 77.3 |
| CC(C)(C)c1nn(-c2ccccc2)c2c1C(=O)CSC(c1ccccc1Cl)N2 (configuration not stated) | -13.8% (active) | – | 35.7 | 46.8 | 7.26% (active) | 30.3 | 11.3% | 47.5 | 0.0963% (active) | 29.3% | 44.6% | -12.4% (active) | 37.1 | 17.1% | 16.2% | 24.9 | 32.5% | 72.5 |
